# Bioassay records (PubChem)
# Many of the other results were omitted from the sample, so hits are more common in it than they were.
# nsP2pro inh – Primary qHTS for inhibitors of NSP2Pro chikungunya virus (CHIKV). AID 1964107, 2024. FRET peptide cleavage, nsP2pro, fluorescence 1 h. Polyprotein P1234 (Chikungunya virus (strain S27-African prototype)), Q8JUX6. 31,000 tested, 1.1% active. Potency, µM (titrated, usually from 24.9 µM), for inactives: at the highest dose activity change, negative = inhibition, usual class: inhibitors; note: nearly all actives have a fitted effect of over 60% in size
#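 FRET cleavage of 2.5 uM peptide 2 by 150 nM CHIKV protease domain at pH 8.0 (Tris, Tween 20). Compounds at 7 concentrations (up to 25 uM) preincubated 15 min. Fluorescence read after 1 h at room temperature.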
# nsP2 cell sec – Secondary cell base assay for inhibitors of NSP2Pro Chikungunya virus (CHIKV); shares compounds with nsP2pro inh; cell-based CHIKV nsP2 protease reporter assay; Potency, µM (highest dose often 51.1 µM), inactives show at the highest dose activity change, negative = inhibition, usual class: inhibitors; 450 tested, 10% active; AID 1964100, 2024; note: nearly all actives have a fitted effect of over 70% in size
# NSP2 full ctr – Selectivity profile for inhibitors of NSP2Pro chikungunya virus (CHIKV): Full length NSP2 enzyme counterscreen (CHIKV-NSP2); Full-length CHIKV NSP2 protease enzymatic counterscreen; shares compounds with nsP2pro inh; 410 tested, 39% active; Potency, µM (titrated, usually from 50.7 µM), inactives show top-dose activity change, negative = inhibition, hits mostly inhibitors; note: nearly all actives have a fitted effect of over 65% in size
# Furin counterscr – Selectivity profile for inhibitors of NSP2Pro chikungunya virus (CHIKV): Human furin counterscreen. shares compounds with nsP2pro inh. Recombinant human furin enzymatic counterscreen, fluorogenic substrate. Potency, µM (titrated, usually from 50.6 µM), for inactives: at the top dose activity change, negative = inhibition, most hits filed as inhibitors. 410 tested, 6% active. AID 1964102, 2024
# NS23 peptide cs – Selectivity profile for inhibitors of NSP2Pro chikungunya virus (CHIKV): Endogenous NS2/3 peptide Counterscreen. shares compounds with nsP2pro inh. Purified CHIKV nsP2 protease, endogenous NS2/3 peptide cleavage. Potency, µM (highest dose often 51 µM), for inactives: at the top dose activity change, negative = inhibition, most hits filed as inhibitors. 410 tested, 34% active. AID 1964103, 2024; note: nearly all actives have a fitted effect of over 55% in size
# Papain cs – Selectivity profile for inhibitors of NSP2Pro chikungunya virus (CHIKV): Papain Counterscreen; shares compounds with nsP2pro inh; purified papain protease activity, enzymatic inhibition; Potency, µM (series often up to 51 µM), without a hit: at the highest dose activity change, negative = inhibition, actives largely listed as inhibitors; 410 tested, 5% active; AID 1964104, 2024
# Target sequence (P00784 whole entry, looked up): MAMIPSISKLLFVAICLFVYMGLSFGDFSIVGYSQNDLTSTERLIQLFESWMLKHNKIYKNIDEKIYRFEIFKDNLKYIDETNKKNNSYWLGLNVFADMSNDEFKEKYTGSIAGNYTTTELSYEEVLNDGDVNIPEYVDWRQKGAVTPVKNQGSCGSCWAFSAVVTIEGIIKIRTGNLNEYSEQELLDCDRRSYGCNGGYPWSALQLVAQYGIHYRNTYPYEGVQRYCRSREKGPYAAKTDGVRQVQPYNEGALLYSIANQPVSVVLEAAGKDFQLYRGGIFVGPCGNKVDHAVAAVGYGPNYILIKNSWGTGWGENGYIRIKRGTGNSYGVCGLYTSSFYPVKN
# nsP2pro conf qHTS – Confirmatory qHTS for inhibitors of NSP2Pro chikungunya virus (CHIKV). shares compounds with nsP2pro inh. CHIKV nsP2 protease enzymatic activity, qHTS. Potency, µM (series often up to 25.5 µM), without a hit: at the top dose activity change, negative = inhibition, usual class: inhibitors. 410 tested, 43% active. AID 1964105, 2024; note: nearly all actives have a fitted effect of over 75% in size
# HCV NS3 counter – Selectivity profile for inhibitors of NSP2Pro chikungunya virus (CHIKV): NS34A-HCV Counterscreen; shares compounds with nsP2pro inh; AID 1964106, 2024; HCV NS3/4A protease biochemical counterscreen; 410 tested, 20% active; Potency, µM (titrated, usually from 50.9 µM), hits mostly inhibitors; note: nearly all actives have a fitted effect of over 55% in size
# The depositor's hits bear a star; i = inactive; ? = inconclusive; ! = repeats disagree; [ ] = dose if it differs, or a comment. Calls come from the whole dose curve. % is set by controls: 0 for no effect and ±100 for the full control effect; potency is the fitted concentration of half-maximal effect.
SMILES,nsP2pro inh,others
Cc1cccc(N(C)C(=O)CN(C)S(=O)(=O)c2ccc3[nH]c4c(c3c2)CCCC4)c1,?,nsP2 cell sec=-4%
COc1ccccc1OC1(C(=O)O)CCN(Cc2cccnc2)CC1,1%,
O=C1NCCCCCCN[C@H]2C[C@H](c3nc(-c4cnccn4)no3)C[C@@H]12,2%,
C[C@@H](CO)Nc1cc2c(cc1[S+](=O)([O-])Nc1ccc(Cl)c(Cl)c1)CCC(=O)N2,-2%,
O=C(Nc1ccc(Br)c(Br)c1)Nc1cccc(-c2ccncc2)n1,-6%,
CS(=O)(=O)c1cccc(CNc2nc(Nc3ccc4c(c3)CCC(=O)N4)ncc2C(F)(F)F)c1,0%,
Cc1nn(-c2ccccc2)c2c1C(C1CC1)N(C1CCN([S+](=O)([O-])c3ccccc3)C1)C2=O (stereo unspecified),i,
CN1CCN(c2ccc(Nc3cc(-c4cccc(-n5ccc6cc(C7CC7)cc(F)c6c5=O)c4CO)cn(C)c3=O)nc2)CC1,?,nsP2 cell sec=141%;NSP2 full ctr=47%;Furin counterscr=-18%;NS23 peptide cs=i;Papain cs=?;nsP2pro conf qHTS=125%;HCV NS3 counter=i
O=C(Nc1cccc(F)c1)N1Cc2[nH]cnc2C[C@H]1c1nc(-c2ccncc2)no1,i,
CCC1OC(=O)C(C)C(OC2CC(C)(OC)C(O)C(C)O2)C(C)C(OC2OC(C)CC(N(C)C)C2O)C(C)(O)CC(C)C2NC(COCCOC)OC(C2C)C1(C)O (stereo unspecified),21%,
NNCCc1ccc(NC(=O)CCCc2ccccc2)cc1,-17%,
O=C(Nc1cc(-c2ccncc2)nn1-c1ccccc1)c1ccc(Cl)cc1,i,
Cc1cn([C@H]2O[C@@H](CO)[C@H](O)[C@H]2F)c(=O)[nH]c1=O,-15%,
C=C1CC2(C(=O)O)CC1CCC2C1(C)CCCC2(C)C(=O)OC(O)C21 (stereo unspecified),-12%,
Cc1cccc2nc(-c3ccco3)c(Nc3ccc4c(c3)OCO4)n12,55%,
O=C1NC(Cc2c[nH]c3ccccc23)C(=O)NC1Cc1c[nH]c2ccccc12 (stereo unspecified),6.1µM*,nsP2 cell sec=-1%[33.5 µM];NSP2 full ctr=-15%[33.5 µM];Furin counterscr=-5%[33.5 µM];NS23 peptide cs=-21%[33.5 µM];Papain cs=?;nsP2pro conf qHTS=-39%[16.7 µM];HCV NS3 counter=i
COc1cc(/C=C/C(=O)O)ccc1O,13%,
CCCNc1ccc2ncc(-c3ccc4[nH]ncc4c3)n2n1,421%,
CC(C)CCN1CCC2(COc3ccccc3C(=O)N2)C1 (stereo unspecified),-3%[39.2 µM],
O=C(CN1CCN(c2ccc(Cl)cc2)CC1)Nc1ccc(F)cc1F,-23%,
O=C(Nc1ncc(Cc2ccccc2)s1)c1ccc(-c2cccc([N+](=O)[O-])c2)o1,-11%,
Cc1ccc(-n2nc(C)c([C@@H]3C=C[C@@H](NCc4ccc(F)cc4)C3)c2C)cc1Cl,20%[39.2 µM],
Nc1ccc(-c2ccc(NC(=O)c3cccs3)cn2)cc1,5%,
CNC(=O)O[C@H]1COc2ccc(N3CCN(C4COC4)CC3)cc2[C@@H]1NC(=O)c1ccc(F)cc1,-18%,
Cc1ccnc(NC(=S)N2CCN(c3cccc(C(F)(F)F)c3)C2)c1,4%,
SMILES,nsP2pro inh,others
O=C(Nc1ccc(N2CCN(c3ccc(F)cc3)CC2)c(C(=O)O)c1)c1ccccc1F,?,nsP2 cell sec=13%;NSP2 full ctr=4.1µM*;Furin counterscr=?;NS23 peptide cs=13µM*;Papain cs=-5%;nsP2pro conf qHTS=7.1µM*;HCV NS3 counter=1.3µM*
O=C1Nc2ccccc2CN(CC2CCCCC2)C12CCNC2 (stereo unspecified),7%,
Oc1cc(NCc2ccc(Cl)cc2)cc2cccnc12,3%,
Cn1c(CNc2cccc(C(=O)NCc3ccccc3C(F)(F)F)c2)nnc1-c1ccncc1,7%,
CSc1nc(=O)c2c(n1C)NC(=O)CC2c1cc(F)cc(F)c1 (stereo unspecified),0%,
CCC(=C(c1ccc(OCCN2CCCC2)cc1)c1ccc(OCCN2CCCC2)cc1)c1ccccc1,93%,
COc1ccc(Nc2ccc3c(n2)CN(Cc2ccccc2F)C(=O)CO3)cc1,-2%[39.2 µM],
O=C(O)C1=NOC2CN(Cc3cscn3)CC12 (stereo unspecified),-12%[39.2 µM],
CS(=O)(=O)c1ccc(Oc2cc(F)cc(C#N)c2)c2c1[C@H](O)[C@H](F)[C@@H]2F,-7%,
COc1cc2ncnc(Nc3cccc(I)c3)c2cc1OC,55%,
COc1ccccc1-c1nc(-c2cccc(C(=O)O)c2)no1,-5%,
Nc1nc2c(s1)C(c1ccccc1Cl)CC(=O)N2 (stereo unspecified),10µM*!,nsP2 cell sec=-40%;NSP2 full ctr=1.6µM*;Furin counterscr=-5%;NS23 peptide cs=3.7µM*;Papain cs=9%;nsP2pro conf qHTS=4µM*;HCV NS3 counter=i
COc1cc(C2Oc3c(OC)cc(CCCO)cc3C2CO)ccc1O (stereo unspecified),81%,
Cc1c(C(=O)OCC2CCCC2)[nH]c2c1C(=O)CC(c1ccco1)C2 (stereo unspecified),4µM*,nsP2 cell sec=?;NSP2 full ctr=-15%;Furin counterscr=-4%;NS23 peptide cs=-5%;Papain cs=-4%;nsP2pro conf qHTS=8%;HCV NS3 counter=i
CC1=C2C3OC(=O)C(C)C3(O)CCC2(C)CCC1=O (stereo unspecified),41%,
